Data on eight compounds can be found in PubChem BioAssay (NCI).

What all share (assay): NCI-60 one-dose screen, 48 h (100 = growth as untreated, 0 = no growth, -100 = all killed)
Conditions in all cases: 10 µM

Experiment [1] deals with DU-145 prostate.
In experiment [2] the test system is K-562 leukemia.
Experiment [3] has as its system MALME-3M melanoma.
The test system of experiment [4] is MDA-MB-231 breast.
For experiment [5], the system named is RXF 393 renal.
The subject of experiment [6] is SF-268 CNS.
In experiment [7] the test system is SF-295 CNS.
Experiment [8] concerns SF-539 CNS.
Experiment [9] has as its system UACC-257 melanoma.
The subject of experiment [10] is M14 melanoma.
The subject of experiment [11] is HCT-15 colon.
Experiment [12] deals with HT29 colon.
The subject of experiment [13] is SNB-75 CNS.
In experiment [14] the test system is SNB-19 CNS.
Experiment [15] relates to SK-MEL-5 melanoma.
In experiment [16] the test system is UACC-62 melanoma.
Experiment [17] has as its system SK-MEL-28 melanoma.
For experiment [18], the system named is LOX IMVI melanoma.
In experiment [19] the test system is U251 CNS.
The subject of experiment [20] is PC-3 prostate.

Compounds without any hit were thinned out: in the full panel of roughly 83,000, 20% have a hit.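 96-well plates, one dose, 48 hours. Percent growth reported; active if below 10.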 Unmarked numbers belong to inactive results. Active and inactive are the calls of the source.

In the case of `CCOC(=O)CN(c1sc(C)c(C)c1C(=O)OCC)S(=O)(=O)c1ccc(C)cc1`, the growth was 92.1% in [1]; 103% in experiment [2]; 106% in [3]; 72.9% in experiment [4]; 92.1% in experiment [5]; 107% in [6]. Further, the growth is 103% in [7]; 107% in experiment [8]; 98.8% in [9]; 107% in experiment [10]; 99.3% in experiment [11]; 111% in experiment [12]. Further, the growth in experiment [13] is 91.7%; in experiment [14], 86.6%; in experiment [15], 73.2%; in experiment [16], 68.2%; in experiment [17], 102%.
On to `COc1ccc(/C(=N\N)C(=O)c2ccccc2)cc1` (tested in a mixture with another compound), for which the growth is 108% in [1]; 101% in [2]; 106% in experiment [3]; 102% in experiment [4]; 96.9% in experiment [5]; 96.2% in [6]. Besides, the growth in experiment [7] is 89%; in experiment [8], 114%; in experiment [9], 90.8%; in experiment [10], 124%; in experiment [11], 91.1%; in experiment [12], 87.7%. The growth was 93.2% in [13]; 94% in experiment [14]; 97.3% in experiment [15]; 92.8% in [16]; 97.8% in [18]; 102% in experiment [17].
As for `O=C(Nc1cc(Cl)cc2c1-c1ccc(Cl)cc1C2O)C(Cl)Cl` (stereo unspecified), the growth is 60.1% in [1]; 81.9% in experiment [2]; 105% in experiment [3]; 74.4% in experiment [4]; 63.8% in experiment [5]; 91.9% in experiment [6]. Besides, the growth is 83.4% in experiment [7]; 84.2% in experiment [8]; 89.8% in [9]; 85.3% in experiment [10]; 82.5% in [11]; 84.9% in experiment [12]. For the same compound, the growth in experiment [13] was 65.9%; in experiment [14] it was 70%; in experiment [15] it was 41.5%; in experiment [16], 60.3%; in [17], 84.6%.
In the case of `O=c1oc2c(cc1-c1ccc(F)cc1)C(O)Oc1ccccc1-2` (stereo unspecified), the growth in experiment [1] was 98.1%; in experiment [2] it was 66.7%; in experiment [3] it was 58.4%; in [4], 77.8%; in experiment [5], 93.9%; in experiment [6] it was 81.4%. Besides, the growth in [7] was 84.2%; in experiment [8], 74.4%; in [9] it was 84.1%; in [11], 63.4%; in experiment [12], 66.8%; in experiment [13], 63.4%. The growth is 95.9% in experiment [14]; 67.4% in experiment [19]; 92.9% in experiment [20]; 34.8% in experiment [15]; 44.5% in experiment [16]; 77.8% in experiment [18]. Further, the growth in experiment [17] was 88.6%.
`C[C@]12CC[C@@H]3c4ccc(O)cc4CC[C@H]3[C@@H]1CC[C@@H]2NS(=O)(=O)c1ccc(C(F)(F)F)cc1`: the growth in experiment [1] was 69.8%; in [2], 22.5%; in [3] it was 9.1% (active); in experiment [4], 67.2%; in [5], 22.9%; in [6], 57%. Moreover, the growth in [7] was 30.9%; in experiment [8], 78.1%; in [9], 73.6%; in experiment [10], 36.6%; in experiment [11], 32.7%; in experiment [13] it was 62.1%. Further, the growth in [14] is 97.5%; in experiment [20] it was 24.2%; in [15], 41.2%; in experiment [16], 73.5%; in [17] it was 73.1%.
`CC(C)(C)c1ccc(S(=O)(=O)N[C@H]2CC[C@H]3[C@@H]4CCc5cc(OS(=O)(=O)O)ccc5[C@H]4CC[C@]23C)cc1`: the growth in experiment [1] was 63.3%; in experiment [2] it was 22%; in experiment [3] it was 41.8%; in experiment [4], 26.4%; in experiment [5], 9.08% (active); in [6], 51.2%. For the same compound, the growth in [7] is 44.7%; in experiment [8], 82.4%; in experiment [9] it was 68.2%; in experiment [10] it was 54.2%; in experiment [11] it was 35.4%; in [13], 61.6%. The growth in experiment [14] was 92.3%; in experiment [20] it was 27.5%; in experiment [15] it was 52.5%; in [16] it was 62%; in [17], 77.5%.
For `Cc1cc(C)nc(NS(=O)(=O)c2ccc(Nc3nc4nc(NCc5ccccc5)nc(-c5ccc(O)cc5)c4c(=O)[nH]3)cc2)n1`, the growth was 33% in experiment [1]; 37.8% in experiment [2]; -12.6% (active) in [3]; 29.2% in [4]; -1.77% (active) in experiment [5]; 27.8% in experiment [6]. Besides, the growth in experiment [7] is 27.3%; in experiment [8], 39.9%; in [9], 66.1%; in [11], 18.5%; in experiment [12], 32.2%; in experiment [13], 48.2%. For the same compound, the growth in [14] is 28.2%; in [20], 1.02% (active); in experiment [15], 4.9% (active); in experiment [16], 21.8%; in experiment [18], 23.4%; in experiment [17], 32.7%.
For `Cc1c2cnccc2c(C)c2c1oc1ccccc12`, the growth in experiment [1] is 54.1%; in experiment [2], 77.2%; in experiment [3], 62.7%; in [4], 111%; in [5] it was 71.5%; in experiment [6] it was 73.8%. Moreover, the growth was 74.9% in experiment [7]; 96.6% in experiment [8]; 86.8% in experiment [9]; 81.6% in experiment [10]; 72.3% in experiment [11]; 72.8% in experiment [12]. The growth in experiment [13] is 106%; in experiment [14], 73.1%; in [20], 99.8%; in experiment [15], 60.1%; in experiment [16], 53.9%; in experiment [17], 110%.
